Reference: PubChem BioAssay (EPA / NIEHS)
“And” between values parts separate entries of the source, which are not always exact repeats. Identical values can stand only once. Results filed as inconclusive are left out. More than one record can exist for a structure, and the calls need not agree. The source made the active and inactive calls. How the source made its calls: active means hit-call score of the fitted dose curve at least 0.9, where 1 is the maximum; inconclusive means response in the unintended direction; inactive means score below 0.9.

Experiments:
[1] = biological target: GAL4 Transcription Factor (Internal Marker), GAL4 (gene 855828) (UniProt P04386); assay: ATG_GAL4_XSP2: Attagene TRANS-FACTORIAL Multi-Species (XSP2) HepG2 Assay for GAL4 Transcription Factor (Internal Marker) (AID 2283814);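 further: GAL4 reporter mRNA background control in MRTU transfected cells not a receptor target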
Experimental: ATG_XSP2_multi-species_TRANS is a cell-based, multiplexed assay created by modifying the existing Attagene TRANS-FACTORIAL system to include a panel of nuclear receptors from some or all the following species: human (Homo sapiens), mouse (Mus musculus), frog (Xenopus laevis), zebrafish (Danio rerio), chicken (Gallus gallus), and turtle (Chrysemys picta). The ECOTOX-FACTORIAL format uses HepG2, a human liver cell line, with measurements taken at 24 hours after chemical dosing in a 24-well plate. Xsp2 included 3 nM 6-alpha-fluorotestosterone and 1.5 nM norgestrel to stimulate the androgen receptor.ATG_GAL4_XSP2 is one of 29 assay components measured or calculated from the ATG_XSP2_multi-species_TRANS assay. It is designed to make measurements of mRNA induction, a form of inducible reporter, as detected with fluorescence intensity signals by Reverse transcription polymerase chain reaction (RT-PCR) and Capillary electrophoresis technology.This assay endpoint, ATG_GAL4_XSP2, was analyzed in the positive analysis fitting direction relative to DMSO as the negative control and baseline of activity. […] Furthermore, this assay endpoint can be referred to as a secondary readout, because this assay has produced multiple assay endpoints where this one serves a background control function. […]
Human liver HepG2 cells are transiently transfected with multiple reporter transcription units (MRTUs) in 6-well plates using FuGene 6 reagent (Roche; 3 ml FuGene/1 mg DNA). […] A major difference between the CIS and TRANS system is that in CIS activities of endogenous TFs are measured, whereas the TRANS assay evaluates changes in activities of exogenous, chimeric NR-Gal4 proteins. […] The fragments were purified using Qiaquick PCR columns (Qiagen), analyzed on an ABI 3130xL genetic analyzer (Applied Biosystems) with peak positions identified by using a set of X-rhodamine (ROX)-labeled MapMarker1000 molecular weight standards (BioVentures). […]

[2] = biological target: zebrafish Estrogen Receptor (ER1), esr1 (gene 259252) (UniProt P57717); assay: ATG_zfER1_XSP2: Attagene TRANS-FACTORIAL Multi-Species (XSP2) HepG2 Assay for zebrafish Estrogen Receptor (ER1) (AID 2283816)
How it was run: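 After 24 h compound exposure, RNA from transfected HepG2 cells was reverse-transcribed and reporter transcripts resolved by capillary electrophoresis. The TRANS format reads exogenous zebrafish ER1-Gal4 chimera activity on GAL4-UAS elements; gain of signal against DMSO.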

[3] = biological target: chicken Estrogen Receptor (ERa), ESR1 (gene 396099) (UniProt P06212); assay: ATG_chERa_XSP2: Attagene TRANS-FACTORIAL Multi-Species (XSP2) HepG2 Assay for chicken Estrogen Receptor (ERa) (AID 2283817);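 further: actives raise reporter signal above DMSO so AC50 reflects ER activation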
How it was run: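 Exogenous chicken ERa-Gal4 chimera activity was assessed in transfected human liver HepG2 cells after 24 h of treatment. Induced reporter mRNA was quantified fluorescently by capillary electrophoresis, with DMSO as baseline.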

[4] = system: zebrafish Estrogen Receptor (ER2a), gene 317734; assay: ATG_zfER2a_XSP2: Attagene TRANS-FACTORIAL Multi-Species (XSP2) HepG2 Assay for zebrafish Estrogen Receptor (ER2a) (AID 2283818);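 further: hits raise reporter mRNA so AC50 reflects activation of zebrafish ER2a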
How it was run: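 Multiplexed trans-reporter readout: RT-PCR then capillary electrophoresis of reporter transcripts after 24 h compound treatment. Human HepG2 carries transfected zebrafish ER2a-Gal4 chimera; 3 nM 6-alpha-fluorotestosterone plus 1.5 nM norgestrel present. Induction scored against DMSO.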

[5] = system: chicken Androgen Receptor (AR), gene 422165; assay: ATG_chAR_XSP2: Attagene TRANS-FACTORIAL Multi-Species (XSP2) HepG2 Assay for chicken Androgen Receptor (AR) (AID 2283819);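 further: hits raise reporter mRNA above DMSO so potency is for activation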
How it was run: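 Readout is reporter mRNA induction via RT-PCR/capillary electrophoresis after 24 h chemical exposure, positive direction relative to DMSO. Transiently transfected HepG2 express chimeric chicken AR–GAL4; AR stimulated by 3 nM 6-alpha-fluorotestosterone and 1.5 nM norgestrel.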

[6] = system: turtle Estrogen Receptor (ERa), gene 101933533; assay: ATG_trERa_XSP2: Attagene TRANS-FACTORIAL Multi-Species (XSP2) HepG2 Assay for turtle Estrogen Receptor (ERa) (AID 2283812);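 further: actives raise reporter signal above DMSO so AC50 reflects agonist activity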
How it was run: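 Readout is reporter mRNA quantified by RT-PCR with capillary electrophoresis after 24 h compound exposure, increase relative to DMSO. Uses transiently transfected human HepG2 liver cells carrying a chimeric turtle ERa-Gal4 receptor driving GAL4-UAS reporters.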

[7] = biological target: Estrogen receptor beta (Homo sapiens) (UniProt Q92731); assay: ATG_hERb_XSP2: Attagene TRANS-FACTORIAL Multi-Species (XSP2) HepG2 Assay for human Estrogen Receptor (ERb) (AID 2283813);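 further: actives raise reporter mRNA above DMSO so AC50 reflects agonist induction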
How it was run: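 Transient TRANS reporter system in HepG2: after 24 h of chemical, RNA is reverse-transcribed, reporter cDNA amplified, FAM-labelled and sized by capillary electrophoresis. Induction of the human ERb-Gal4 reporter is measured relative to DMSO.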

[8] = system: frog Estrogen Receptor (ER), gene 398734; assay: ATG_frER1_XSP2: Attagene TRANS-FACTORIAL Multi-Species (XSP2) HepG2 Assay for frog Estrogen Receptor (ER) (AID 2283821);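 further: hits raise reporter mRNA above DMSO baseline so potency means agonist or activator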
How it was run: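 Gain-of-signal mRNA reporter assay, HepG2 human liver cells, 24 h dosing; transcripts read by fluorescent RT-PCR fragment analysis, DMSO as negative control.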

[9] = system: turtle Androgen Receptor (AR), gene 101947425; assay: ATG_trAR_XSP2: Attagene TRANS-FACTORIAL Multi-Species (XSP2) HepG2 Assay for turtle Androgen Receptor (AR) (AID 2283815);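 on AC50: potency for gain of reporter signal meaning activation above DMSO baseline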
How it was run: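 Reporter transcripts were quantified via RT-PCR and capillary electrophoresis and fitted upward against DMSO. Transiently transfected human HepG2 cells carrying NR-Gal4 chimeras were exposed 24 h, with 3 nM 6-alpha-fluorotestosterone plus 1.5 nM norgestrel added.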

[10] = ATG_M_19_XSP2: Attagene TRANS-FACTORIAL Multi-Species (XSP2) HepG2 Assay for M32 Transcription Factor (Internal Marker) (AID 2283822)
How it was run: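 Internal background marker in a multi-species nuclear receptor TRANS panel: transfected HepG2 cells exposed 24 h, with 3 nM 6-alpha-fluorotestosterone and 1.5 nM norgestrel present. Readout is RT-PCR of reporter transcripts resolved by capillary electrophoresis, gain-of-signal versus DMSO.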

Measured: AC50

Sequence of GAL4 Transcription Factor (Internal Marker), GAL4 (gene 855828) (P04386 whole entry, looked up, the tested form may be a part): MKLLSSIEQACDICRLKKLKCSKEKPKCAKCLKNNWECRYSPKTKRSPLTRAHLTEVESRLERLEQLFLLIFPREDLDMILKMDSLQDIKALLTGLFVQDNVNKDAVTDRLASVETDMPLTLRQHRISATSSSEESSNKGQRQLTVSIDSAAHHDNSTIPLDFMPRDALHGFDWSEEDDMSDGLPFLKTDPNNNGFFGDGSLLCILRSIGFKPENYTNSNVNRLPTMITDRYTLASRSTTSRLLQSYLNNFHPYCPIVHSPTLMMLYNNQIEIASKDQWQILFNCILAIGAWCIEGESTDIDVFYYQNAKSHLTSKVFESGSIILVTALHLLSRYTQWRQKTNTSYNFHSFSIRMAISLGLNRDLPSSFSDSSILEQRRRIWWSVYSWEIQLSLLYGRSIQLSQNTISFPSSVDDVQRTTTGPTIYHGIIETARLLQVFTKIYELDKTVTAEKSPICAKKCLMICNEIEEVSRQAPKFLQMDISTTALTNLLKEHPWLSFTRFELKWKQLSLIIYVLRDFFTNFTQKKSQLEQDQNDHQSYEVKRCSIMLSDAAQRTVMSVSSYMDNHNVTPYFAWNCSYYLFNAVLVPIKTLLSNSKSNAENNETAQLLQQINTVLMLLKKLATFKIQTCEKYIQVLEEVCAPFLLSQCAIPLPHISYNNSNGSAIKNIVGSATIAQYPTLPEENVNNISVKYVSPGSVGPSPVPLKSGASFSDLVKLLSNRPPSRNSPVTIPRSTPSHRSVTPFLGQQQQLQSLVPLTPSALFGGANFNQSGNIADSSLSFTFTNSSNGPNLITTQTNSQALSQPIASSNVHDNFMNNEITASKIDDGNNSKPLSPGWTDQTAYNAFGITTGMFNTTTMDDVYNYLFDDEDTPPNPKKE
Sequence of zebrafish Estrogen Receptor (ER1), esr1 (gene 259252) (P57717 whole entry, looked up, the tested form may be a part): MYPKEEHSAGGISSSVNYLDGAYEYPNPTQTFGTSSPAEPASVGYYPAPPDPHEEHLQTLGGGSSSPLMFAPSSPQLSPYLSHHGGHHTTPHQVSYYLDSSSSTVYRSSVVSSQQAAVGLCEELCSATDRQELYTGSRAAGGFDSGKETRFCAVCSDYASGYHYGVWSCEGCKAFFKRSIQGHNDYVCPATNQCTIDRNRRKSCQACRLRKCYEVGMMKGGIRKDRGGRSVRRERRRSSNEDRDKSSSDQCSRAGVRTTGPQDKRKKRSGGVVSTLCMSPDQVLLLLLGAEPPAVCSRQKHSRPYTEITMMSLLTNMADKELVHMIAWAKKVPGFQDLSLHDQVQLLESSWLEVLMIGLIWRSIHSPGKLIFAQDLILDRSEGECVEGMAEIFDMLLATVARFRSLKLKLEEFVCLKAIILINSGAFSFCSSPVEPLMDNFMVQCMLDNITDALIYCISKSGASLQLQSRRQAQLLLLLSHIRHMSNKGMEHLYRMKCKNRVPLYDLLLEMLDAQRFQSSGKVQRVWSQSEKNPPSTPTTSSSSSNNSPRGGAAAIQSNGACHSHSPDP
Sequence of Estrogen receptor beta (Homo sapiens) (Q92731 whole entry, looked up, the tested form may be a part): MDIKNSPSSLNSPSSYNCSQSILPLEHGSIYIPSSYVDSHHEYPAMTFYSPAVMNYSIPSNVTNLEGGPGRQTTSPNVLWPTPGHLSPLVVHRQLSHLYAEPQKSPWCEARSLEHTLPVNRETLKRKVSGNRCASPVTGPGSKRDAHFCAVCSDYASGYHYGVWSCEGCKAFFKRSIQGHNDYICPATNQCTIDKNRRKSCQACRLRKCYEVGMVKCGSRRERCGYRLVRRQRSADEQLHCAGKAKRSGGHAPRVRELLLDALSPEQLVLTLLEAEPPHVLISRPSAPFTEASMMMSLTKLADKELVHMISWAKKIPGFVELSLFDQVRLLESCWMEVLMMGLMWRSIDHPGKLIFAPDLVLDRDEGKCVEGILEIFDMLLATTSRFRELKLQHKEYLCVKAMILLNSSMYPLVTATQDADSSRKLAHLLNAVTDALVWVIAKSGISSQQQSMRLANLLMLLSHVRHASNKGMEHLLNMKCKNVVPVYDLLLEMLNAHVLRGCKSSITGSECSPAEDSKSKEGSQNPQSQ
Sequence of chicken Estrogen Receptor (ERa), ESR1 (gene 396099) (P06212 whole entry, looked up, the tested form may be a part): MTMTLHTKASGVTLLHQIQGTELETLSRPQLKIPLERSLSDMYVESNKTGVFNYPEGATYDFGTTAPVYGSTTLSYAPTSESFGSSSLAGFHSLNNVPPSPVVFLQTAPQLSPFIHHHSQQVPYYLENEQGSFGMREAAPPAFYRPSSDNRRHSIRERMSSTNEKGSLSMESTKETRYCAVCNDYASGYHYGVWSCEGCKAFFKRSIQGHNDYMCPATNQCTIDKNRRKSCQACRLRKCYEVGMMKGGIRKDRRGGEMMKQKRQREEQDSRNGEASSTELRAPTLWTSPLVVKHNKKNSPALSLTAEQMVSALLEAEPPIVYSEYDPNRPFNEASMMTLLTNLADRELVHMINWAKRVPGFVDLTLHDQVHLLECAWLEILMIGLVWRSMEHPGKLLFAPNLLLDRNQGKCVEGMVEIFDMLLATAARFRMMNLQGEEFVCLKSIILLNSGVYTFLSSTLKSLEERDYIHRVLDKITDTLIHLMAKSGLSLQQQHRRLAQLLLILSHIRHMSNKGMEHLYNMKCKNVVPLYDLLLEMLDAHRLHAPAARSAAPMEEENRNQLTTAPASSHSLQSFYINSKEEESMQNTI

O=P(Oc1ccccc1)(Oc1ccccc1)Oc1ccccc1
inactive: [1] | [2] | [3] | [4] | [5]

CCCCc1ccc(O)cc1
active: [6] 2.42 µM and 3.02 µM | [7] 2.45 µM and 2.3 µM | [2] 69.6 µM and 7.15 µM | [3] 3.21 µM and 1.79 µM | [4] 6.3 µM and 1.66 µM | [8] 1.96 µM and 1.08 µM

O=S(=O)(c1ccc(O)cc1)c1ccc(O)cc1
inactive: [9] | [5]
active: [6] 2.98 µM and 2.14 µM | [7] 1.66 µM and 1.76 µM | [9] 27 µM | [2] 41.8 µM and 17.2 µM | [3] 2.24 µM and 2.5 µM | [4] 5.32 µM and 3.79 µM | [5] 27.1 µM | [8] 2.94 µM and 894 nM

c1ccc2c(c1)Nc1ccccc1S2
inactive: [1] | [2]
active: [6] 10.7 µM and 6.48 µM | [7] 27.2 µM and 5.66 µM | [3] 11.3 µM and 4.72 µM | [4] 19 µM and 6.16 µM | [8] 14.7 µM and 13.2 µM

CC(C)(C)c1ccc(O)cc1
active: [6] 6.07 µM and 4.64 µM | [2] 170 µM and 51.1 µM | [3] 4.76 µM and 6.06 µM | [8] 26.6 µM
inactive: [4] | [8]

CCC(C)(C)c1ccc(O)cc1
active: [6] 4.29 µM and 1.92 µM | [7] 44.4 µM and 3.05 µM | [2] 34.1 µM and 7.34 µM | [3] 3.58 µM and 2.33 µM | [8] 25.9 µM and 2.38 µM
inactive: [1] | [4] | [5] | [10]
